The test is described as follows: sensitizers of A549 cells to miR-34 induction, primary screen, imaging, A549 dox-inducible miR-34, nuclei and caspase counts (AID 1347080). Also: test concentration not given here. The following applies: A549 miR-34 inducible, Hoechst nuclei count, 48 h.
The mark [1] stands for this setting: stronger effect = lower value, cell number ratio, induced over uninduced.
[2] abbreviates: measured here: relative caspase fold change +Dox/-Dox.
Setting [3] is: measured here: total cells with miR-34 induction, stronger effect = lower value.
Where [4] appears, read: measured here: total cells without miR-34 induction.

The structures appear in SMILES notation. Calls of active or inactive are those of the source.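 The calls were made as follows: active = compounds whose cell count with miR-34 switched on is under 0.7 times the count with it off; inactive = the rest.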

Drawing on PubChem BioAssay, this text covers fold change and cell count for 28 compounds.

On to `CC(C)=CCC/C(C)=C/CC/C(C)=C/CSc1ccccc1C(N)=O`, for which the fold change by setting is: under setting [1], 0.994 (inactive); under setting [2], 0.741. For the same compound, the cell count was determined as 5740 under setting [3] and 5780 under setting [4].
In the case of `CCCCCCCCCCCCCCCCCC(=O)OCC`, the fold change is 0.95 (inactive) under setting [1] and 2.18 under setting [2]. Besides, the cell count under setting [3] turned out to be 5760 and the cell count under setting [4] stood at 6060.
For `CCCCC[C@H](O)/C=C/[C@@H]1[C@H](C/C=C\CCCC(=O)NCCO)[C@@H](O)C[C@H]1O`, the fold change is 1.11 (inactive) under setting [1] and 0.881 under setting [2]. Also, the cell count runs as follows: under setting [3], 6440; under setting [4], 5790.
`CC(C)(O)c1ccccc1CC[C@H](SCC1(CC(=O)O)CC1)c1cccc(/C=C/c2ccc3ccc(Cl)cc3n2)c1`: the fold change was 1.04 (inactive) under setting [1] and 0.195 under setting [2]. Further, the cell count by setting is: under setting [3], 5500; under setting [4], 5280.
For `CC(=O)[C@H]1[C@H](C#N)C[C@H]2[C@@H]3CC=C4C[C@@H](O)CC[C@]4(C)[C@H]3CC[C@@]21C`, the fold change is 1.01 (inactive) under setting [1] and 1.04 under setting [2]. Further, the cell count is 5370 under setting [3] and 5300 under setting [4].
As to `CCCCC[C@H](O)/C=C/[C@H]1[C@H](O)CC(=O)[C@H]1CCCCCCC(=O)O`, the fold change reads like this: under setting [1], 1.03 (inactive); under setting [2], 0.989. In addition, the cell count is, setting by setting: under setting [3], 5570; under setting [4], 5390.
As to `Cn1c([N+](=O)[O-])cc[n+]1C`, the fold change was 0.892 (inactive) under setting [1] and 0.659 under setting [2]. The cell count under setting [3] came to 8620 and the cell count under setting [4] stood at 9670.
As to `CCCCC/C=C\C/C=C\CCCCCCCC(=O)OCC(COC(=O)CCCCCCCCCCCCCCC)OC(=O)CCCCCCC/C=C\CCCCCCCC` (configuration not stated), the fold change reads like this: under setting [1], 1.03 (inactive); under setting [2], 0.903. Besides, the cell count came out at 5950 under setting [3] and 5790 under setting [4].
With `CC(=O)c1ncc([C@@H](O)[C@H](O)[C@H](O)CO)[nH]1`, the fold change is, setting by setting: under setting [1], 0.931 (inactive); under setting [2], 2.05. Besides, the cell count runs as follows: under setting [3], 5900; under setting [4], 6330.
Consider `CCCCCC(=O)OC[C@H](CO)OC(=O)CCCCC`, for which the fold change reads like this: under setting [1], 0.964 (inactive); under setting [2], 0.528. Also, the cell count under setting [3] was 5390 and the cell count under setting [4] worked out at 5590.
Turning to `CCOC(=O)/C=C/[C@H](CC(C)C)NC(=O)[C@H](CO)NC(=O)[C@@H](NC(=O)c1cccc(O)c1C)C(C)C`, the fold change by setting is: under setting [1], 0.61 (active); under setting [2], 0.781. Besides, the cell count by setting is: under setting [3], 3640; under setting [4], 5980.
As to `CC(C)c1cc2c(c(O)c1O)C13CCCC(C)(C)C1CC2OC3=O` (configuration not stated), the fold change is 0.942 (inactive) under setting [1] and 1.02 under setting [2]. The cell count under setting [3] is 5390 and the cell count under setting [4] turned out to be 5730.
On to `CCCCC(C)(C)[C@H](O)/C=C/[C@H]1C(=O)C[C@H](O)[C@@H]1C/C=C\CCCC(=O)O`, for which the fold change by setting is: under setting [1], 1.04 (inactive); under setting [2], 0.943. Further, the cell count worked out at 5440 under setting [3] and 5250 under setting [4].
For the compound `C1CCC(NC(=NC2C3CC4CC(C3)CC2C4)N2CCOCC2)CC1` (configuration not stated), the fold change under setting [1] was 1.04 (inactive) and the fold change under setting [2] came out at 1.05. Besides, the cell count under setting [3] came out at 5720 and the cell count under setting [4] was found to be 5520.
For the compound `CCCCC/C=C\CCCCCCCCCCCCC(=O)O`, the fold change runs as follows: under setting [1], 0.9 (inactive); under setting [2], 1.51. Also, the cell count is 4990 under setting [3] and 5540 under setting [4].
On to `Cc1nc(COP(=O)(O)O)cc(CN(CCN(CC(=O)O)Cc2cc(COP(=O)(O)O)nc(C)c2O)CC(=O)O)c1O.[Mn]`, for which the fold change reads like this: under setting [1], 1.02 (inactive); under setting [2], 0.746. Also, the cell count turned out to be 9240 under setting [3] and 9050 under setting [4].
For `CCCCCCCCCCCCCCP(=O)(O)O`, the fold change runs as follows: under setting [1], 0.898 (inactive); under setting [2], 0.729. For the same compound, the cell count runs as follows: under setting [3], 4910; under setting [4], 5470.
Consider `Nc1nc2c([nH]c(=O)n2[C@H]2C[C@H](O)[C@@H](CO)O2)c(=O)[nH]1`, for which the fold change under setting [1] was 0.857 (inactive) and the fold change under setting [2] worked out at 1.18. In addition, the cell count amounted to 4960 under setting [3] and 5800 under setting [4].
As to `CCCCCCCCCCCCCCCCCCCC(=O)NCCO`, the fold change runs as follows: under setting [1], 1.07 (inactive); under setting [2], 0.773. In addition, the cell count by setting is: under setting [3], 6530; under setting [4], 6100.
The corresponding values for `CCCCC/C=C\C/C=C\CCCCCCCC(=O)O[C@H](COC(=O)CCCCCCCCCCCCCCC)COP(=O)(O)OCCN` are 0.789 (inactive), 0.779, 4540 and 5760.
The corresponding values for `CCCCC[C@H](O)/C=C/[C@H]1C=CC(=O)[C@H]1C/C=C\CCCC(=O)O` are 1.06 (inactive), 1.6, 6170 and 5800.
On to `CCCC[C@H](C)C[C@H](O)/C=C/[C@H]1[C@H](O)CC(=O)[C@@H]1CCCCC(CC(=O)O)OC` (some centres not stated), for which the fold change by setting is: under setting [1], 0.949 (inactive); under setting [2], 0.824. Besides, the cell count is 5200 under setting [3] and 5480 under setting [4].
With `CS(=O)(=O)NC(=O)CCC/C=C\C[C@H]1C(=O)C[C@@H](O)[C@@H]1/C=C/[C@@H](O)COc1ccccc1`, the fold change is, setting by setting: under setting [1], 0.897 (inactive); under setting [2], 1.55. Moreover, the cell count by setting is: under setting [3], 5660; under setting [4], 6300.
The corresponding values for `COc1ccc2cc(CC(=O)O)ccc2c1` are 0.964 (inactive), 1.2, 5630 and 5840.
As for `CC#CCC(C)[C@@H](O)/C=C/[C@@H]1[C@H]2C/C(=C/CCCC(=O)O)C[C@H]2C[C@H]1O` (some centres not stated), the fold change runs as follows: under setting [1], 0.965 (inactive); under setting [2], 2.36. The cell count stood at 5460 under setting [3] and 5660 under setting [4].
The matching figures for `CCCCC[C@](C)(O)/C=C/[C@@H]1[C@@H](C/C=C\CCCC(=O)O)[C@@H](O)C[C@H]1O`: 0.971 (inactive), 1.48, 5410 and 5570.
With `O=C1C[C@@H]2[C@@H](/C=C/[C@@H](O)COc3cccc(C(F)(F)F)c3)[C@H](O)C[C@@H]2O1`, the fold change reads like this: under setting [1], 0.96 (inactive); under setting [2], 1.35. Moreover, the cell count is, setting by setting: under setting [3], 5650; under setting [4], 5880.
For `C[C@H](N)C(=O)CCCCCC(=O)O`, the fold change was 1.03 (inactive) under setting [1] and 0.642 under setting [2]. Besides, the cell count reads like this: under setting [3], 6090; under setting [4], 5890.
